# In all, about 370,000 compounds went through this assay and about 4,700 (1.3%) were called active. For the sample, actives were picked, then their nearest neighbours and some compounds at random. Unmarked numbers belong to inactive results.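 Rule for the calls: active = inhibition above the plate cutoff, the mean of all test compounds on that plate plus 3 SD (cut at about 35% in these data); inactive = the rest.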
# Assay: small molecules binding CAG repeat RNA – biochemical, fluorescence, primary screen (AID 651821);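 note: 0% = DMSO alone and 100% = 100 µM mitoxantrone as full dye displacement; higher means more dye released from RNA so lower well fluorescence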
# Conditions: r(CAG) RNA repeat, TO-PRO-1 dye displacement fluorescence; at 3 µM; hits give high values
row,SMILES,inhibition
1,O=C(NC1CCCCC1)C(c1cc2ccccc2o1)n1c(=O)c(-c2ccco2)nc2ccccc21 (configuration not stated),24.4%
2,CCOC(=O)[C@]12CCCC3=C1N(CCC3)C(=O)[C@@H](CC(=O)NCC13CC4CC(CC(C4)C1)C3)C2,-1.58%
3,CCCCCCCCN1C(=O)[C@@H](CC(=O)NCCCC)C[C@@]2(C(=O)OC)C1=C[C@H](C(C)(C)C)O[C@@H]2C,0.05%
4,Cc1nc(C(F)(F)F)ccc1C(=O)N1CCC1(C)C(=O)NS(=O)(=O)c1ccccc1 (configuration not stated),4.76%
5,Cc1ccc(-c2csc(C(C#N)=C(O)CN3CCN(C(=O)c4ccco4)CC3)n2)cc1,42.8% (active)
6,Cc1ccc(CSc2nsc(C)c2C#N)cc1,-2.07%
7,CCCCNC(=O)C[C@H]1C(=O)N(Cc2ccc(OC)cc2)C2=CCCC[C@@]21C(=O)OCC,-0.31%
8,O=C(NC(=S)Nc1ccc(S(=O)(=O)Nc2ncccn2)cc1)c1cccc(Br)c1,5.78%
9,CCOC(=O)N1CCN(C(=O)C[C@H]2C[C@@]3(C(=O)OC)C(=C[C@H](C4CCCC4)O[C@@H]3C)N(Cc3ccccc3)C2=O)CC1,1.98%
10,O=C(Nc1ccc2c(c1)CCC2)c1cccc(S(=O)(=O)N2CCN(c3ccc(F)cc3)CC2)c1,13%
11,Cc1ccc(S(=O)(=O)NCCC(c2ccccc2)c2ccccc2)cc1C(=O)O,42.4% (active)
12,COc1ccc(NC(=O)N(C)C[C@@H]2OCCCC[C@@H](C)Oc3ccc(NC(=O)NC4CCCCC4)cc3C(=O)N([C@H](C)CO)C[C@@H]2C)cc1,10%
13,COc1ccccc1C(=O)NC1CCCCN(C(C)C)C1=O (configuration not stated),-0.3%
14,Cc1cccc(C(=O)Nc2c(-c3ccc(F)cc3)nc3ncccn23)c1,0.58%
15,C[C@@H]1CN([C@@H](C)CO)S(=O)(=O)c2ccc(-c3ccc(C(=O)N(C)C)cc3)cc2O[C@@H]1CN(C)Cc1ccccc1C(=O)O,3.43%
16,C[C@H](C(=O)N(C)c1ccccc1)[C@@H](O)c1ccc2ccccc2c1,1.73%

row,SMILES,inhibition
1,CCOC(=O)Cn1c2c(n(-c3ccc(F)cc3)c1=O)C=C(c1ccccc1)[C@@H](C)C(C(=O)N(C)C1CCCCC1)=C2,7.36%
2,COC(=O)Nc1nc2ccc(C(=O)C3CC3)cc2[nH]1,4.25%
3,Oc1c(Cl)cc(Cl)c(Cl)c1Cc1c(O)c(Cl)cc(Cl)c1Cl,94% (active)
4,C/C(=N/OC(=O)c1ccc(Br)cc1)c1ccc(C)cc1,-2.66%
5,CC(=O)Nc1nc2ncccn2c1-c1ccc(C(F)(F)F)cc1,0.83%
6,Cc1cc(N2C(=O)C(O)=C(C(=O)c3ccc(C)o3)C2c2ccc(OCc3ccccc3)cc2)no1 (configuration not stated),49.3% (active)
7,CC(C)[C@H]1COCCS(=O)(=O)N1Cc1ccccc1-c1cccc2c1sc1ccccc12,9.63%
8,Cc1ccccc1CS(=O)(=O)Cc1ccc(C(=O)Nc2ccc(Cl)cc2)o1,6.61%
9,O=C(CSCc1ccc([N+](=O)[O-])cc1)NCCSCc1ccccc1,-2.49%
10,O=S1(=O)CC(N2CCN(CCO)CC2)CN1Cc1cn(Cc2cccc(Cl)c2)nn1 (configuration not stated),1.81%
11,O=C(CSc1nnc(SCc2ccc(Cl)cc2)s1)N/N=C/c1ccccc1Cl,5.04%
12,COc1ccccc1C(=O)N1O[C@]23C=C[C@]14C[C@@H](O)CC[C@]4(C)C2CC[C@]1(C)[C@@H]([C@H](C)/C=C/[C@H](C)C(C)C)CC[C@H]13 (some centres not stated),4.71%
13,O=C(NC1CCCC1)C1CSCCS(=O)(=O)N1Cc1ccccc1 (configuration not stated),4%
14,COc1ccc(/C=C(/NC(=O)c2ccccc2)C(=O)Nc2cccc(C(=O)O)c2)cc1,6.11%
15,Cc1c(CCC(=O)N[C@@H](CC(C)C)C(=O)O)c(=O)oc2c(C)c3oc4c(c3cc12)CCCC4,38.4% (active)
16,CCN1C(=O)N[C@@H]2C[C@H](C(=O)N3CCCC3)[C@H](C)[C@H](c3ccccc3)C[C@@H]21,1.47%

# From PubChem BioAssay AID651821 (The Scripps Research Institute Molecular Screening Center, 2012)
